Screens (PubChem)
CRFR2-BP antag = CRF-BP/CRF-R2 complex antagonism; HEK293 CRF-R2/CRF-BP, CRF-induced calcium fluorescence; inhibition, % at 11.8 µM; 0.59% of 350,000 active; AID 588475;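 active = inhibition of the ligand-induced calcium signal above about 50% at the single tested concentration, limit read from the data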
TMEM16A act = activates or potentiates the mouse TMEM16A chloride channel. 0.3% of 340,000 active. Q8BHY3. HEK293 TMEM16A/YFP-H148Q/I152L, iodide quench fluorescence; hits give low values. B-score at 10 µM;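 active = fluorescence-ratio B-score plate-corrected deviation score at least 3 library SD below zero, with starting fluorescence score within 5 deviations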;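 also: channel opened by trigger with iodide after compound preincubation; score built on the fluorescence ratio of max minus min over baseline; more negative score means more quench and so TMEM16A activation or potentiation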
Target sequence (Q8BHY3 whole entry, looked up): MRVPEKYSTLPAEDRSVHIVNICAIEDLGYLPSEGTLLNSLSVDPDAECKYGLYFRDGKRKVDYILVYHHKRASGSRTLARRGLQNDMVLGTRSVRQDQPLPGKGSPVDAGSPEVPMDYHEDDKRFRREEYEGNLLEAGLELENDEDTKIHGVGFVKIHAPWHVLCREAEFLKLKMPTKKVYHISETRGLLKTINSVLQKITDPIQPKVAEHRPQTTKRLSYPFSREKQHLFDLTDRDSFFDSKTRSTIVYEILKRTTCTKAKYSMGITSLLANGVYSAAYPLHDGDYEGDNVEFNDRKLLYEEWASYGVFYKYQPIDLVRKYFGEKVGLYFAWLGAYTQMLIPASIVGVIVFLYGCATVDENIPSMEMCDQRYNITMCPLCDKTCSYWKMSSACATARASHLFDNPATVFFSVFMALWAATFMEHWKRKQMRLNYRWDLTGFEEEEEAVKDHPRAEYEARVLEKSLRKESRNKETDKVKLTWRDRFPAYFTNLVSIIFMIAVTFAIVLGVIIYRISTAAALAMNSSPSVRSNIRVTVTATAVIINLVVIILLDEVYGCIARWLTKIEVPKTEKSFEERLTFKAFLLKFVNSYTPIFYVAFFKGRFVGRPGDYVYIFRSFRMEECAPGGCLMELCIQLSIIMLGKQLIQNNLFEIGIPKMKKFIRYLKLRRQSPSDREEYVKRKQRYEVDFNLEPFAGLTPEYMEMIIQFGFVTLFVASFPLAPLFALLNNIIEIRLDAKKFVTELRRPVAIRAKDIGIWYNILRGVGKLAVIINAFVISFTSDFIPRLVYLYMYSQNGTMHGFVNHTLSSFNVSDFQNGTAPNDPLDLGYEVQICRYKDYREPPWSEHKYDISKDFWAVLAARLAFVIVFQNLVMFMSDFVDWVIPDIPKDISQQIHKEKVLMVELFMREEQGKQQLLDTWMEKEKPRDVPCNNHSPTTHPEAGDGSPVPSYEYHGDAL
RTF Ca sens act = increases calcium sensitivity of human cardiac regulated thin filaments. 0.24% of 340,000 active. IANBD-labeled TnC RTF fluorescence at EC20 calcium; 0% EC20 calcium, 100% full calcium. activation, % at 7.2 µM. P19429+P45379;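 active = activation above the mean over all tested compounds plus 3 SD, cut at about 30% in these data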;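 also: rise in fluorescence read as greater calcium sensitivity of cardiac thin filaments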
CRFBP-R2 agonist = agonists of human CRF-binding protein/CRF-R2 receptor complex; HEK293 CRF-R2/CRF-BP, calcium dye fluorescence (FLIPR); percent of saturating CRF peptide response; activation, % at 13.2 µM; 0.46% of 350,000 active; AID 588473;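 active = activation of at least 50%, plus an integration ratio under a set limit after plate pattern correction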;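 also: plate controls were neutral control wells without compound for no effect and CRF at EC100 for full effect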
TMEM16A inh = blocks the mouse calcium-activated chloride channel TMEM16A; HEK293 TMEM16A/YFP iodide influx fluorescence, ionomycin; normalized B-score (activity score, 25-100; higher = stronger inhibition) at 10 µM; 1.2% of 310,000 active; AID 588511;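 active = ratio plate-corrected score three or more library SD toward inhibition, starting fluorescence score within five deviations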;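 also: score derived from kinetic fluorescence span divided by baseline fluorescence per well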
Cardiac RTF inh = cardiac RTF calcium desensitization; AID 493244; IANBD-labeled cardiac RTF, Ca2+ fluorescence; inhibition, % at 7.15 µM; 0.12% of 340,000 active; P19429+P45379;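 active = inhibition above the mean inhibition of all tested compounds plus 3 SD, cut at about 17% in these data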;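 also: assay run at fixed EC70 calcium of 1.6 mM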
* marks the source's active call; other numbers are inactive results; i = inactive; · = no result given. Shown are actives, neighbours in structure and some others; about 2.4% of the full set was active somewhere.

SMILES	CRFR2-BP antag	TMEM16A act	RTF Ca sens act	CRFBP-R2 agonist	TMEM16A inh	Cardiac RTF inh
O=C(c1ccco1)N1CCN(C(=O)c2ccccc2NS(=O)(=O)c2ccc(F)cc2)CC1	-7.9	i	-3.6	0.1	i	7.2
CC(=O)c1cc(NC(=O)c2ccc(Cl)cc2)c(=O)oc1/C=C/N(C)C	-90.3	i	27.3	79.3*	i	-45.9
CCN(Cc1ccncc1)C(=O)c1ccccc1NS(=O)(=O)c1ccc(F)cc1	-1.3	i	-0.3	0.2	i	7.8
COc1cc(C2C(C#N)=C(N)OC3=C2C(=O)CC(C)(C)C3)c([N+](=O)[O-])cc1OC (stereo not drawn)	-25.4	i	13.2	31.2	i	-13.7
CCN(CC)CCCN1C(=O)C(O)=C(C(=O)c2ccco2)C1c1ccc(OC(C)C)cc1 (stereo not drawn)	0.2	i	-6.3	-0.7	i	-1.1
S=C(Nc1ccc2c(c1)OCO2)Nc1ccccc1Cl	76.4*	i	1.9	0.7	i	0.5
O=C(c1ccc(F)cc1)C1CCN(Cc2ccccc2F)CC1	57.7*	·	·	-0.9	·	·
CCOC(=O)c1c(C)[nH]c(C(=O)OCC(=O)Nc2sccc2C(N)=O)c1C	-3.9	i	-14.5	0.7	100*	-5.0
CCC(Sc1nc2cc(OC)c(OC)cc2c(=O)n1CCc1ccc(S(N)(=O)=O)cc1)C(=O)NCCOC (stereo not drawn)	7.5	-4.71*	2.4	-0.6	i	3.7
CCC(=O)OCc1c(C(F)(F)F)nn(C)c1Sc1ccc(F)cc1	51.1*	i	-0.1	0.5	i	-1.1
COc1cc(Nc2ncnc(N)n2)cc(OC)c1	-3.0	i	-2.5	-0.2	i	-4.5
CCCn1c(SCC(=O)Nc2cccc(S(=O)(=O)N(C)C)c2)nc2ccccc2c1=O	4.5	i	-3.0	-1.8	i	0.6
COc1ccc2c(CC#N)c[nH]c2c1	-74.7	i	4.6	78.4*	i	8.3
CC(C)Cc1csc(NC(=O)c2ccccc2Cl)c1C(=O)O	4.0	i	2.7	-0.5	i	-7.5
COc1cccc(CNC(=O)C2CCC(=O)N(CC3CCCCC3)C2)c1OC (stereo not drawn)	91.9*	i	1.3	3.3	i	-6.0
Cc1ccc(Cl)cc1NC(=O)C1CCCN(S(C)(=O)=O)C1 (stereo not drawn)	4.8	i	-6.5	-1.7	i	-3.0
CC(C)(C)C(=O)/C=c1\s/c(=C\c2ccc(-c3ccc([N+](=O)[O-])cc3)o2)c(=O)n1CC(=O)NC(N)=O	-139.0	i	53.7*	212.2*	i	-90.6
COc1ccc2c(c1)-c1nc(/N=C/c3ccc(O)cc3)sc1CC2	90.6*	i	-6.0	2.2	i	-13.1
Fc1cccc(Cl)c1-c1nnc2ccc(C(F)(F)F)cn12	15.2	i	9.1	50.1*	i	2.0
O=[N+]([O-])/C(Cl)=C(/NCCO)C(Cl)=C(Cl)Cl	23.9	i	-5.7	0.1	·	-6.6
CC(=Nc1ccc(O)cc1)c1sc2ccccc2c1O	-20.8	i	14.4	27.4	i	-25.9
CCn1c(SCC(=O)NC2CCCC2)nc2c(c1=O)SCC2	-2.3	·	·	-0.9	·	·
CCOC(=O)c1ccc2c(c1)N(CC(=O)N1CCCC1)C(=O)C(C)(C)O2	-4.1	i	0.7	-1.1	i	-4.6
CCOCCCNC(=O)COc1ccc(OC)cc1	-7.4	i	5.5	-1.9	i	-9.1
COc1nnc(-c2ccc(N3CCCCC3)c(NC(=O)C3CCCCC3)c2)c2ccccc12	0.2	i	-0.1	2.1	100*	5.8
Cc1ccc(C(C)C)c2c1C(c1ccc3c(c1)OCO3)CC(=O)O2 (stereo not drawn)	-8.1	i	-2.3	66.3*	·	-2.5
CCNC(=S)NNC(=O)c1cc(-c2ccc(OC)cc2)nc2ccccc12	0.7	i	-1.4	-1.4	i	-2.7
CCOC(=O)N(C)C[C@@H]1OCc2cnnn2CCCC(=O)N([C@H](C)CO)C[C@@H]1C	19.1	·	·	1.0	·	·
COc1ccc(C2(C)NC(=O)N(CC(=O)c3cc(C)n(C4CC4)c3C)C2=O)cc1 (stereo not drawn)	-52.4	i	-2.2	99.6*	·	0.8
Cc1ccc(S(=O)(=O)C2(C(=O)N3CCCC(C)C3)CC2)cc1 (stereo not drawn)	-9.5	i	-3.8	-3.9	25*	-1.3
